# Calls of active or inactive are those of the source. How the source made its calls: active means hit-call score of the fitted dose curve at least 0.9, where 1 is the maximum; inactive means score below 0.9.
# Experiment: CEETOX_H295R_CORTIC: CeeTox H295R High-throughput Steroidogenesis Assay for Corticosterone (CORTIC) (AID 2283437);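 further: corticosterone secreted into medium quantified by mass spectrometry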
# Settings: actives raise or lower the signal
# Protocol: CEETOX_H295R is a cell-based, multiplexed-readout assay that uses H295R, a human adrenal gland cell line, with measurements taken at 48 hours after chemical dosing in a 96-well plate.CEETOX_H295R_CORTIC is one of 23 assay component(s) measured or calculated from the CEETOX_H295R assay. It is designed to make measurements of hormone induction, a form of inducible reporter, as detected with absorbance signals by HPLC-MS-MS technology.Data from the assay component CEETOX_H295R_CORTIC was analyzed into 1 assay endpoint. This assay endpoint, CEETOX_H295R_CORTIC, was analyzed with bidirectional fitting relative to DMSO as the negative control and baseline of activity. Using a type of inducible reporter, gain or loss-of-signal activity using HPLC-MS-MS was used to understand synthesis of Corticosterone in H295R cell line at 48hr of chemical exposure. To generalize the intended target to other relatable targets, this assay endpoint is annotated to the steroid hormone intended target family, where the subfamily is glucocorticoids.
# Cell culture and media preparation procedures were conducted in accordance with OECD Test No. 456 guidelines, with minor modifications. H295R cells (ATCC CRL-2128) were expanded for 5 passages and frozen in batches in liquid nitrogen. Prior to the steroidogenesis assay, H295R cells were thawed and passed at least 4 times. The maximum passage was 10. Cells were maintained in a 1:1 mixture of DMEM/F12 supplemented with 5ml/L ITS+ Premix (BD Bioscience) and 12.5 ml/L Nu-Serum (BD Bioscience). After seeding cells into 96-well plates at 50-60% confluency, cells were allowed to adhere overnight. Prior to chemical testing, culture medium was replaced with 175 uL medium containing 10 uM forskolin to stimulate steroidogenesis for 48 hours. Following prestimulation, forskolin medium was replaced with medium containing test chemical solubilized in DMSO (ensuring a final concentration of 0.1% DMSO). Test chemicals were incubated for 48 hours, then the medium was removed and split into 2 vials containing approximately 75uL each, and stored at -80 C prior to hormone analysis. For steroid quantification, media samples were shipped to OpAns, LLC (Durham, NC) on dry ice, and samples were thawed to room temperature prior to liquid-liquid extraction. Steroid hormones were extracted from media samples using methyl tertbutyl ether (MTBE). An extra derivatization with dansyl chloride was included for estrogen (estrone and estradiol) detection only. Steroid hormones were separated by HPLC, eluted using a reverse phase C18 gradient with electrospray positive ionization, followed by quantification by tandem mass spectrometry (MS/MS). Data were acquired on a MassHunter Workstation Acquisition version B03.01 (Agilent Technologies, Inc.) and processed using MassHunter Quantitative Analysis for QQQ. Accuracy was determined for each hormone analyte from 3 standards to determine upper and lower limits of quantification (ULOQ and LLOQ, respectively) using a 7-point standard curve. Precision and accuracy of the extraction and quantification methods were calculated as the percent relative standard deviation (%RSD) of the spiked standards and percent spiked standard recovered, respectively. […] Test medium was removed following chemical exposure, and cell viability was evaluated in the same wells by MTT. MTT procedures were as follows: after removal of test medium, 500 uL of 0.5 mg/ml of 3-[4,5-dimethylthiazol-2-y]2,5-diphenyltetrazoliumbromide solution was added to the cells. Following a 4-hour incubation at 37 C and 5% CO2 to allow formazan-crystal formation, the MTT solution was removed and blue formazan salt crystals were solubilized using 500uL anhydrous isopropanol with shaking for 20 minutes. Absorbance was read at 570 and 650nm using a Packard Fusion microplate reader. Background correction of absorbance units was used to determine percent change relative to controls. […]
Compound,outcome,AC50
Oc1cccc(-c2ccccc2)c1,inactive,
CCCCCCCCCCCCN(C)C,inactive,
C[C@]12CC[C@@H](O)C[C@@H]1CC[C@@H]1[C@@H]2CC[C@]2(C)C(=O)CC[C@@H]12,,1.98 µM (active)
COc1ccc(N)cc1,inactive,
CCOCn1c(-c2ccc(Cl)cc2)c(C#N)c(Br)c1C(F)(F)F,inactive,
CCOP(=O)(OCC)OC(=CCl)c1ccc(Cl)cc1Cl,,5.28 µM (active)
OC(Cc1ccccc1Cl)(Cn1[nH]cnc1=S)C1(Cl)CC1 (centres undefined),inactive,
CC(C)(C)c1ccccc1O,inactive,
CCOP(=S)(OCC)O/N=C(\C#N)c1ccccc1,,13.8 µM (active)
CC(C)(COCC1CO1)COCC1CO1 (centres undefined),inactive,
O=S1OC[C@@H]2[C@H](CO1)[C@]1(Cl)C(Cl)=C(Cl)[C@@]2(Cl)C1(Cl)Cl (some centres undefined),inactive,
Cc1cc(C(C)(C)c2ccc(O)c(C)c2)ccc1O,inactive,
Cc1cc(Cl)ccc1O,inactive,
CCC[CH2][Sn]([Cl])([Cl])[CH2]CCC,inactive,
Cc1ccccc1OP(=O)(Oc1ccccc1C)Oc1ccccc1C,inactive,
CC(C)=CC1C(C(=O)OCc2cccc(Oc3ccccc3)c2)C1(C)C (centres undefined),inactive,
COC(=O)Nc1cccc(OC(=O)Nc2cccc(C)c2)c1,inactive,
OC(Cc1ccccc1Cl)(Cn1cncn1)C1(Cl)CC1 (centres undefined),,6.94 µM (active)
O=[N+]([O-])c1ccc(Nc2ccccc2)cc1,inactive,
